The full ranking holds about 33,000 sequences; the median of “E-score (-0.5 to 0.5)” is about -0.035, and the highest 2% start at about 0.34. Many of the other results were omitted from the sample, so the highest values are more common in it than they were.
These sequences were tested against T1, Mot3 (UniProt P54785) (assay: PBM E-score (8-mer binding enrichment) (E-score (-0.5 to 0.5)); higher = stronger / more preferred TF binding). Conditions: protein concentration: 200 nM; construct: GST-full length.
T1 sequence: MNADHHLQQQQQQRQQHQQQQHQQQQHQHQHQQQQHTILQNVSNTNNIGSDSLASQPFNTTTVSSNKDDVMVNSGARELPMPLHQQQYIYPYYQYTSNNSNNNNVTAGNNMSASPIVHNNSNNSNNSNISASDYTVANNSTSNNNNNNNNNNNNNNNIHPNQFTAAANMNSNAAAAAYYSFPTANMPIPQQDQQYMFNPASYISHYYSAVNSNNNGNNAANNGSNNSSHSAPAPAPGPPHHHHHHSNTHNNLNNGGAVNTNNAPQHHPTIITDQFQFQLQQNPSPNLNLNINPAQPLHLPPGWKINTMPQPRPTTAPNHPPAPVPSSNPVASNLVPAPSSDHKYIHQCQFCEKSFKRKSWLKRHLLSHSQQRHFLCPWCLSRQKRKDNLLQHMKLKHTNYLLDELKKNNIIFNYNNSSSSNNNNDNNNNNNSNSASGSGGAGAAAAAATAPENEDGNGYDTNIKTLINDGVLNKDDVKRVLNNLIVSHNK
In short: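 Bound GST-tagged yeast transcription factors, applied at about 100-200 nM to double-stranded universal all-10-mer Agilent arrays, were detected with fluorescent anti-GST. Scans were normalised with masliner. A modified Wilcoxon-Mann-Whitney statistic, the E-score, was assigned to each ungapped eight-base word pooled with its reverse complement by the Universal PBM Analysis Suite.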
In the case of ACATGTAC, the “PBM E-score” value is reported as 0.333. For TCGTAGAA, the “PBM E-score” value was 0.0868. With CCACTACG the “PBM E-score” value was -0.0192. ATTACGGG was tested, and the “PBM E-score” value was -0.00149. ACTACACG was tested, and the “PBM E-score” value was 0.386. For GACATACA, the “PBM E-score” value was 0.218. For GCTGCCTA, the “PBM E-score” value was 0.282. With CTAAGGCA the “PBM E-score” value was 0.452. In the case of ACACAACA, the “PBM E-score” value is reported as 0.307. GACATCGC was tested, and the “PBM E-score” value was 0.0096. In the case of CTGCAAGA, the “PBM E-score” value is reported as 0.0551. CTCATGTA was tested, and the “PBM E-score” value was 0.359. AAAGTGGG was tested, and the “PBM E-score” value was -0.0287. With AAACCCCT the “PBM E-score” value was 0.0363. CTTCCCTA was tested, and the “PBM E-score” value was -0.206. In the case of GCGGCAAC, the “PBM E-score” value is reported as -0.0624. In the case of GGGCGTGA, the “PBM E-score” value is reported as -0.066. With ACTAGGTG the “PBM E-score” value was 0.125. AAGACAGA was tested, and the “PBM E-score” value was 0.149. In the case of CGCCACTA, the “PBM E-score” value is reported as -0.196. For TTGTTAAA, the “PBM E-score” value was 0.256. For AAAGATGC, the “PBM E-score” value was 0.132. For AACCGACA, the “PBM E-score” value was 0.0529. CTAAGGCC was tested, and the “PBM E-score” value was -0.0134. For TTACAGAA, the “PBM E-score” value was 0.106. In the case of GGCCTCAA, the “PBM E-score” value is reported as 0.00845. In the case of CAAGGCCA, the “PBM E-score” value is reported as 0.0593. ACATGCCT was tested, and the “PBM E-score” value was 0.366. In the case of GCCAGGAA, the “PBM E-score” value is reported as 0.124. For ACCTGAAG, the “PBM E-score” value was -0.135. In the case of AATAAGTA, the “PBM E-score” value is reported as 0.124. GTATTCCA was tested, and the “PBM E-score” value was 0.0481. TAAAACGA was tested, and the “PBM E-score” value was 0.0299. In the case of CGCTCCAC, the “PBM E-score” value is reported as -0.234. In the case of CATGTTTC, the “PBM E-score” value is reported as 0.24. ATACACAC was tested, and the “PBM E-score” value was 0.326. TTGCCCAA was tested, and the “PBM E-score” value was 0.111. GTGCCCAA was tested, and the “PBM E-score” value was 0.392. CACTTTTA was tested, and the “PBM E-score” value was 0.117. With AGGCCTTC the “PBM E-score” value was -0.154. With CGTAGGAG the “PBM E-score” value was -0.0892. AAGGTAGC was tested, and the “PBM E-score” value was 0.149. With ATGAACGC the “PBM E-score” value was 0.145. For GCATGTCA, the “PBM E-score” value was 0.26. GTCTATGA was tested, and the “PBM E-score” value was 0.0543. GCGTCCCC was tested, and the “PBM E-score” value was -0.362. With AAGGGCAA the “PBM E-score” value was 0.127. With ATGAACTG the “PBM E-score” value was 0.0964. AGACATGG was tested, and the “PBM E-score” value was 0.139. ATGCACAT was tested, and the “PBM E-score” value was 0.207. In the case of TAGGCATA, the “PBM E-score” value is reported as 0.28. In the case of CGCAGGTC, the “PBM E-score” value is reported as 0.0458. With AAACATGG the “PBM E-score” value was 0.222. For AATTTTAT, the “PBM E-score” value was 0.0903. With CCTATGCC the “PBM E-score” value was -0.0577. AGGGTAAT was tested, and the “PBM E-score” value was -0.0805. CAAAGGCA was tested, and the “PBM E-score” value was 0.479. For CCGCAAAC, the “PBM E-score” value was -0.0792. For GCCATGTA, the “PBM E-score” value was 0.383. CTTTACAA was tested, and the “PBM E-score” value was 0.326. With AATTTACC the “PBM E-score” value was 0.153. In the case of ACTGTGTA, the “PBM E-score” value is reported as 0.349. With CCGAACAC the “PBM E-score” value was -0.0162. AGCAGGAA was tested, and the “PBM E-score” value was 0.395. For GAACCATC, the “PBM E-score” value was -0.0773. For AACATTGT, the “PBM E-score” value was 0.257. With GTAATCCA the “PBM E-score” value was 0.225. With ACATCTTA the “PBM E-score” value was 0.0996. For CACCTACA, the “PBM E-score” value was 0.227. With ATTAGGCA the “PBM E-score” value was 0.472. In the case of CAGGAATG, the “PBM E-score” value is reported as -0.0291. ATACTGCC was tested, and the “PBM E-score” value was -0.204. In the case of GAAGGCGA, the “PBM E-score” value is reported as -0.0248. For AGAGGGCC, the “PBM E-score” value was -0.371. With GCTACACA the “PBM E-score” value was 0.253. For CGCGAGAC, the “PBM E-score” value was -0.11. For CTACACAA, the “PBM E-score” value was 0.29. CCCCACGG was tested, and the “PBM E-score” value was -0.224. In the case of GCCCCCTA, the “PBM E-score” value is reported as -0.355. With CACCTCCA the “PBM E-score” value was -0.138. For GACCTCGA, the “PBM E-score” value was -0.139. With CGTGTTTC the “PBM E-score” value was 0.106. With TGCAGTAA the “PBM E-score” value was 0.0245. ATGCCTCA was tested, and the “PBM E-score” value was 0.111. In the case of AGACTGTA, the “PBM E-score” value is reported as -0.109. CTGTAATC was tested, and the “PBM E-score” value was 0.111. With CTTCCTAA the “PBM E-score” value was 0.0478. For ACCCGACA, the “PBM E-score” value was -0.0489. With CGAAGGAG the “PBM E-score” value was -0.225. With AGGATCGA the “PBM E-score” value was -0.0463. For AGGTACAT, the “PBM E-score” value was 0.367. With CTACACTC the “PBM E-score” value was 0.0954. CGACTTTC was tested, and the “PBM E-score” value was 0.0333. With AGTTTACA the “PBM E-score” value was 0.363. In the case of ACAGGCGG, the “PBM E-score” value is reported as -0.015. With AGTAGGAC the “PBM E-score” value was -0.258. For CTGTAATA, the “PBM E-score” value was 0.238. With ATTACGTG the “PBM E-score” value was 0.383. ATGGAGGA was tested, and the “PBM E-score” value was 0.0248. With CCGATCAC the “PBM E-score” value was -0.0956. TCTAGACA was tested, and the “PBM E-score” value was 0.167. AATTTACA was tested, and the “PBM E-score” value was 0.382. ACTACACT was tested, and the “PBM E-score” value was 0.181. In the case of AACACGGT, the “PBM E-score” value is reported as 0.353. With ACATGTCA the “PBM E-score” value was 0.319. CAGGTAAC was tested, and the “PBM E-score” value was 0.39. With ACTTTGCT the “PBM E-score” value was -0.0166. In the case of GGGTAGTA, the “PBM E-score” value is reported as -0.109. With CCTGTAAC the “PBM E-score” value was 0.295. With CGGGCACG the “PBM E-score” value was 0.263. In the case of GCGTTGGA, the “PBM E-score” value is reported as 0.0942. For GCGGTCAA, the “PBM E-score” value was -0.0964. In the case of ATACCCAT, the “PBM E-score” value is reported as 0.142. With CTAGGCGC the “PBM E-score” value was 0.041. For AATACACC, the “PBM E-score” value was 0.271. For AGCAGGTA, the “PBM E-score” value was 0.328. CGAAAAAG was tested, and the “PBM E-score” value was 0.142. With CCACAGGC the “PBM E-score” value was 0.194. With AGAGGCAA the “PBM E-score” value was 0.409. For GAGTAATA, the “PBM E-score” value was 0.147. For CCTTTGAC, the “PBM E-score” value was 0.125. In the case of GACATGAA, the “PBM E-score” value is reported as 0.274. For CCCGTGTA, the “PBM E-score” value was 0.376. CCTTGTAG was tested, and the “PBM E-score” value was 0.311. With CCATCTCA the “PBM E-score” value was -0.228. GATTAACA was tested, and the “PBM E-score” value was 0.338. AAGTAGGG was tested, and the “PBM E-score” value was -0.08. With CGCCCCCG the “PBM E-score” value was -0.351. CTACGCGA was tested, and the “PBM E-score” value was 0.232. With GCATCGCA the “PBM E-score” value was -0.36. In the case of CGTGTGTA, the “PBM E-score” value is reported as 0.349. For AAGTGTAG, the “PBM E-score” value was 0.158. With AAAGGTAA the “PBM E-score” value was 0.324. In the case of ATGCAGGG, the “PBM E-score” value is reported as -0.153. With TGAGGCAA the “PBM E-score” value was 0.389. In the case of ATTACAAG, the “PBM E-score” value is reported as 0.388. CGCGACGC was tested, and the “PBM E-score” value was -0.148. With ACGCAATG the “PBM E-score” value was 0.23. AGCATAAC was tested, and the “PBM E-score” value was 0.0259. For TCGAGGCA, the “PBM E-score” value was 0.346. In the case of TTAACGAA, the “PBM E-score” value is reported as 0.128. With CAGCTCTA the “PBM E-score” value was -0.168. With ACATTAGT the “PBM E-score” value was 0.187. With ATAGGCAC the “PBM E-score” value was 0.491. ATGTCCTA was tested, and the “PBM E-score” value was -0.0455. For GGCAGGCA, the “PBM E-score” value was 0.481. For CGTTTACA, the “PBM E-score” value was 0.349. For AGTTCTCG, the “PBM E-score” value was -0.137. With CCTTCAAG the “PBM E-score” value was 0.351. With ATGTTTAA the “PBM E-score” value was 0.285. In the case of AAGACATC, the “PBM E-score” value is reported as -0.0992. ACTATTAC was tested, and the “PBM E-score” value was 0.25. With CCTGACCG the “PBM E-score” value was -0.159. In the case of GAGGAACA, the “PBM E-score” value is reported as 0.176. With CCCTGGCC the “PBM E-score” value was -0.264. In the case of AAAAGGCA, the “PBM E-score” value is reported as 0.478. In the case of TATGCGAA, the “PBM E-score” value is reported as -0.0122. For CGGAGGCA, the “PBM E-score” value was 0.375. With AGTTCAGC the “PBM E-score” value was -0.141. GAGCCTGC was tested, and the “PBM E-score” value was 0.389. In the case of GTGTAGTA, the “PBM E-score” value is reported as 0.292. For CTACCTGA, the “PBM E-score” value was 0.0134. For ATGGCGGA, the “PBM E-score” value was -0.302. In the case of ATCTACAC, the “PBM E-score” value is reported as 0.375. In the case of TACCCAAA, the “PBM E-score” value is reported as 0.11. With AAGAGCTC the “PBM E-score” value was 0.00626. AGGTACGC was tested, and the “PBM E-score” value was 0.444. With TAGGCACA the “PBM E-score” value was 0.491. For AGGAAAGA, the “PBM E-score” value was 0.282. With ATTTCCTA the “PBM E-score” value was 0.371. For GTCACCTA, the “PBM E-score” value was -0.0234. In the case of CCTTGTAC, the “PBM E-score” value is reported as 0.272.

— the supplement of paper PMC3334620
